Among the data in PubChem BioAssay are composite z-score, z-score and composite Z-score values, retold here.

Structures are written as SMILES. Active and inactive are the calls of the source.

The subject of test [1] is Human papillomavirus type 1a protein E7 (residues 44-93). The test is described as follows: small molecules binding HPV E7 44-93 – biochemical, small-molecule microarray, residues 44-93, 635 nm fluorescence, primary screen (AID 1108).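 Also: E7 fragment applied at 1 µg/mL in TBST for 1 h at 4 C; score combines spot fluorescence with its signal to noise ratio.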 The conditions noted are these: fluorescence 635 nm, higher = more signal.
The nature of test [2]: hepatitis C replication reporter changes, two-sided – Huh7 cells, luciferase reporter, HCV replication inhibitor project, primary screen (AID 1109).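 Also: huh7 hepatoma cells harbouring a luciferase neomycin HCV replicon reporter; luciferase luminescence as measure of HCV replicon replication; test concentration not given here.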 The note with it: Huh7 HCV replicon luciferase reporter, 48 h; higher = more signal.
Test [3] concerns the target Left-right determination factor 2 (Homo sapiens) (UniProt O00292). The test is described as follows: small molecules binding LEFTY2 protein – biochemical, small-molecule microarray, 635 nm fluorescence scan, primary screen (AID 1110). The conditions noted are these: higher = more signal.
Test [4] deals with Calmodulin-1 (Homo sapiens) (UniProt P0DP23). The test can be described thus: small molecules binding calmodulin-1 with EGTA – biochemical, small-molecule microarray, Cy5-labelled CALM1, profiling panel (AID 1111).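 Also: labelled calmodulin applied in Tris saline Tween buffer holding calcium plus EGTA and DTT.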 The conditions noted are these: Cy5-CALM1 binding fluorescence, higher = more signal.
Test [5] has the same target. The test is described as follows: small molecules binding Ca-loaded calmodulin-1 – biochemical, small-molecule microarray, Cy5-labelled CALM1, plus calcium, artefact control for SMM control-protein annotation, profiling panel (AID 1112).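 Also: score merges spot fluorescence with signal to noise from triplicate slides.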 The conditions noted are these: Cy5-CALM1 binding fluorescence, higher = more signal.
The nature of test [6]: probe aWnt5a binding to arrayed compounds – biochemical, biotinylated probe, 635/667 nm fluorescence, primary screen (AID 1113).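 Also: score merges 667 nm fluorescence intensity with signal-to-noise per printed feature.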 The conditions noted are these: small-molecule microarray, higher = more signal.
The nature of test [7]: probe aShh binding to arrayed compounds – biochemical, biotinylated probe, 635/667 nm fluorescence, primary screen (AID 1114).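 Also: probe is biotin-labelled aShh protein from a stem cell growth factor screen; measures binding of labelled protein to compounds printed on the slide; score merges feature fluorescence at 667 nm with signal-to-noise.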 The note with it: small-molecule microarray, higher = more signal.
Test [8] is described as follows: probe aNog binding to arrayed compounds – biochemical, biotinylated probe, 635/667 nm fluorescence, primary screen (AID 1115).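 Also: probe is biotinylated aNog protein used at 0.15 µg/mL for 1 h at 4 C; z-score combines 667 nm fluorescence of each spot with its signal to noise.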 The note with it: small-molecule microarray, higher = more signal.
The target in test [9] is Torsin-1A-interacting protein 1 (Homo sapiens) (UniProt Q5JTV8). The test can be described thus: compound microarray binding of lysate hLAP1 – cell lysate, small-molecule microarray, COS7 lysate, 635/667 nm fluorescence, primary screen (AID 1116). The note with it: 635 nm fluorescence, higher = more signal.
Torsin-1A-interacting protein 1 (Homo sapiens), sequence (Q5JTV8 whole entry, looked up): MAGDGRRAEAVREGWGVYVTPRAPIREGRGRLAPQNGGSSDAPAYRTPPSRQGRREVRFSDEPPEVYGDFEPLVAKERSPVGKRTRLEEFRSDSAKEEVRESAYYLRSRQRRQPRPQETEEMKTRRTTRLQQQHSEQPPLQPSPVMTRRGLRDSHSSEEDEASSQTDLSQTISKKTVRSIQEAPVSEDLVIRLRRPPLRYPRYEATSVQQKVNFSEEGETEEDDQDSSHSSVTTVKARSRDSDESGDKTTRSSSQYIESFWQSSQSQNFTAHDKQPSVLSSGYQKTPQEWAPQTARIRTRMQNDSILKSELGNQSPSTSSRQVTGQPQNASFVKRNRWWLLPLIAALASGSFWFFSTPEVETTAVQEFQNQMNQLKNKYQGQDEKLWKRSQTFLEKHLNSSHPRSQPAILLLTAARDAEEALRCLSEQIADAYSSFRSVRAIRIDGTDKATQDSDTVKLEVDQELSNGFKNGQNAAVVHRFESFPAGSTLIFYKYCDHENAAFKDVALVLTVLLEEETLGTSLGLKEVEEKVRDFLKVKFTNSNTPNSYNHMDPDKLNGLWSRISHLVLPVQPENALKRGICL
The target of test [10] is Alpha-bungarotoxin (Bungarus multicinctus) (UniProt P60615). The test is described as follows: compounds binding labelled alpha-BTX control protein – biochemical, small-molecule microarray, Alexa647 label, 635/667 nm fluorescence, artefact control for SMM control protein annotation, profiling panel (AID 1117). The note with it: alpha-BTX-A647 binding fluorescence, higher = more signal.
Alpha-bungarotoxin (Bungarus multicinctus), sequence (P60615 whole entry, looked up): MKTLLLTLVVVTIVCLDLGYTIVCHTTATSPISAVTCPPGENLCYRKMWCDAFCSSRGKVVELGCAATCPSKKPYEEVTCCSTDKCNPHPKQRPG

The target in a further test is Albumin (Bos taurus) (UniProt P02769). The test is described as follows: compounds binding labelled BSA control protein – biochemical, small-molecule microarray, Alexa647 label, 635/667 nm fluorescence, artefact control for SMM control protein annotation, profiling panel (AID 1118).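 Also: score merges 667 nm emission intensity and signal-to-noise per printed compound spot.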 The conditions noted are these: BSA-A647 binding, fluorescence 635 nm, higher = more signal.
Albumin (Bos taurus), sequence (P02769 whole entry, looked up): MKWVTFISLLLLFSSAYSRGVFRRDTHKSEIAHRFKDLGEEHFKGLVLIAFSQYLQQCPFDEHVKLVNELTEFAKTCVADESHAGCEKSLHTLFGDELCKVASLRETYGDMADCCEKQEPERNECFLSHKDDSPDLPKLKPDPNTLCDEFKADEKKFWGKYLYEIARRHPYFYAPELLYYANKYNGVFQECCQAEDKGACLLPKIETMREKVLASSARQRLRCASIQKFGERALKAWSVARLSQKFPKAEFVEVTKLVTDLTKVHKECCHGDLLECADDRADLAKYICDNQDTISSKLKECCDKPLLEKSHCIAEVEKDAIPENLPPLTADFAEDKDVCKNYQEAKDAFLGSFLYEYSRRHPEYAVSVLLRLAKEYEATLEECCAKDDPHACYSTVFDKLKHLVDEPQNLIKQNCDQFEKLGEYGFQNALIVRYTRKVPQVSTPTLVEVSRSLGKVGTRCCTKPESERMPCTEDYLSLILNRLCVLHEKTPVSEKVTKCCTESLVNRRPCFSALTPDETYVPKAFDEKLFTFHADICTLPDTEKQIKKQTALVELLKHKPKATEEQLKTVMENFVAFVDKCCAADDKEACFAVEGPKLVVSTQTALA

Test [11] in a line: probe aXIP binding to arrayed compounds – biochemical, NeuroSMM set, 635/667 nm fluorescence, primary screen (AID 1119).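 Also: probe is the protein aXip251-270 applied at 1 µg/mL to compound-printed slides; binding of probe to printed compounds measured as 667 nm fluorescence plus signal to noise.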 The conditions noted are these: small-molecule microarray, higher = more signal, called active from +8 up or from −8 down.
Test [12] is described as follows: probe aNOTCH3 binding on compound microarray – biochemical, small-molecule microarray, 635/667 nm fluorescence, primary screen (AID 1120).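 Also: probe is a biotin-tagged antibody raised against NOTCH3 rather than NOTCH3 protein; score merges spot fluorescence near 667 nm with spot signal to noise.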 The note with it: higher = more signal.
A short description of test [13]: probe aNOTCH2 binding on compound microarray – biochemical, small-molecule microarray, 635/667 nm fluorescence, primary screen (AID 1121).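 Also: score merges feature fluorescence read at 667 nm with its signal to noise.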 The conditions noted are these: higher = more signal.
Test [14] concerns the target Carbonic anhydrase 2 (Homo sapiens) (UniProt P00918). The test can be described thus: compounds binding carbonic anhydrase 2 – biochemical, small-molecule microarray, Alexa647-labelled CAII, profiling panel (AID 1122). The note with it: CAII-A647 binding fluorescence, higher = more signal.
The nature of test [15]: COS7 lysate on small-molecule microarray, probe aHis, 635 nm (AID 1123).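 Also: z-score combines 667nm fluorescence intensity with signal-to-noise per printed compound spot.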 The conditions noted are these: COS7 cell lysate, fluorescence, higher = more signal.
A short description of test [16]: probe aLAP1 signal on lysate-treated microarray – cell lysate, small-molecule microarray, COS7 lysate, primary screen (AID 1124).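 Also: lysate comes from COS7 cells expressing LAP1 and is applied at 0.3 µg/mL; score merges spot fluorescence near 667 nm with signal-to-noise over triplicate slides.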 The conditions noted are these: probe aLAP1, fluorescence, higher = more signal.
The next test relates to Sam68 (KHDRBS1). The test can be described thus: compounds binding KHDRBS1 protein – biochemical, small-molecule microarray, 635 nm fluorescence, primary screen (AID 1125).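 Also: score merges 667 nm channel intensity with signal to noise over triplicate slides.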 The note with it: higher = more signal.
Test [17] relates to Chordin-like protein 2 (CHRDL2). The test is described as follows: compounds binding chordin-like 2 – biochemical, small-molecule microarray, 635 nm fluorescence, primary screen (AID 1126).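 Also: printed compound slides probed with Chrdl2 protein at 4 µg/mL for 1 h at 4 C; score merges 667 nm emission intensity with signal to noise over three replicate slides.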 The conditions noted are these: fluorescence 635 nm, higher = more signal.
Test [18] deals with Concanavalin-A (Canavalia ensiformis) (UniProt P02866). The test can be described thus: compounds binding concanavalin A lectin – biochemical, small-molecule microarray, Alexa647 label, 635 nm, artefact control for SMM control protein annotation, primary screen (AID 1127).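 Also: z combines 667 nm emission intensity with signal-to-noise across three replicate slides.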 The conditions noted are these: ConA-A647 binding fluorescence, higher = more signal.
Concanavalin-A (Canavalia ensiformis), sequence (P02866 whole entry, looked up): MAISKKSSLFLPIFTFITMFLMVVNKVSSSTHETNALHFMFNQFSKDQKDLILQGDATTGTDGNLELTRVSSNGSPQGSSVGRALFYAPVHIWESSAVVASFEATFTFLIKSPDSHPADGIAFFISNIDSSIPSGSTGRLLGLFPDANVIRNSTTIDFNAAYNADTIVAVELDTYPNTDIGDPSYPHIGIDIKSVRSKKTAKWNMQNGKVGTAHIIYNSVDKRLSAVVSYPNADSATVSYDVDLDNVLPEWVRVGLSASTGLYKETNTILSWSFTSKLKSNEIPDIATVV

Left-right determination factor 2 (Homo sapiens), sequence (O00292 whole entry, looked up): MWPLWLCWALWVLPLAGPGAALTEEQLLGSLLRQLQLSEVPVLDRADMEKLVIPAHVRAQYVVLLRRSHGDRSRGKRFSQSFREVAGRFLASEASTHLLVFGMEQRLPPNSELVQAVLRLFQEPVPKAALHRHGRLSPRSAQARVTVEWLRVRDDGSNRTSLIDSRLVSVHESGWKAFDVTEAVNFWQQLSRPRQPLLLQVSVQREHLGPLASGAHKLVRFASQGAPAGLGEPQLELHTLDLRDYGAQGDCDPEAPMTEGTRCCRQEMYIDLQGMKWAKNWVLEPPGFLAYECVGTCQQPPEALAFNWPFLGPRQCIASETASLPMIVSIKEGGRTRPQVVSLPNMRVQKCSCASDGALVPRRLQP

On to `CO[C@H]1O[C@H](CO)[C@@H](OC(=O)Nc2ccc(C(F)(F)F)cc2)[C@H](OC(=O)Nc2ccccc2)[C@H]1OC(=O)Nc1ccccc1`, for which the composite z-score in test [1] was found to be 0.69; in [3] it was 0.513; in test [4], 1.99; in [5], 0.168; in test [6], 0.133; in test [7] it was 0.342. Further, the composite z-score in test [8] came out at 1.18; in test [9], 0.825; in test [10], 2.69; in the test with Albumin (Bos taurus) it was 0.868; in test [12], 0.248; in test [13], 0.0083. Also, the composite z-score is 0.565 in [14]; 2.68 in test [15]; 0.494 in test [16]; 1.3 with Sam68 (KHDRBS1); -0.42 in [17]; 1.21 in test [18]. In [2], the z-score was -3.84. Also, in [11], the composite Z-score is -0.465 (inactive).
As to `COC(=O)C(CC#Cc1ccc2c(c1)[C@]1(C(=O)N2)[C@H](c2ccc(O)cc2)N2[C@H](c3ccccc3)[C@H](c3ccccc3)OC(=O)[C@H]2[C@@H]1C(=O)O)C(=O)OC`, the composite z-score in [1] is 0.69; in [3], 0.029; in test [4], 0.351; in test [5], 0.0474; in test [6], -0.175; in test [7], -0.206. In addition, the composite z-score in [8] is -0.124; in test [9], -0.347; in [10] it was 0.33; with Albumin (Bos taurus), 0.587; in test [12] it was 0.18; in test [13], -0.0891. Further, the composite z-score in [14] is 0.766; in [15], 1.07; in test [16] it was 0.308; in the test with Sam68 (KHDRBS1) it was 0.318; in [17], -0.3; in [18], 0.819. Also, the z-score in test [2] is -0.76. The composite Z-score in [11] is 0.877 (inactive).
On to `CCCCCCC#C[Si](O[C@H](c1ccccc1)c1cn(Cc2cccc(Cl)c2)nn1)(C(C)C)C(C)C`, for which the composite z-score is 0.564 in test [1]; 0.198 in test [3]; -0.0008 in test [4]; -0.159 in [5]; -0.124 in test [6]; -0.0035 in [7]. For the same molecule, the composite z-score in test [8] is -0.118; in [9] it was 0.343; in test [10], -0.0766; with Albumin (Bos taurus) it was 0.31; in test [12], -0.0647; in [13], -0.104. Also, the composite z-score in [14] was 0.205; in [15], 0.186; in test [16] it was -0.124; in the test on Sam68 (KHDRBS1), 0.581; in test [17], 0.141; in test [18], 0.57. Also, in test [2], the z-score is -0.775. Also, the composite Z-score in [11] is 0.242 (inactive).
For `COCCCNC(=O)[C@]1(Cc2ccccc2)N=C(c2ccc(OCCCO)cc2)O[C@@H]1c1ccccc1N=[N+]=[N-]`, the composite z-score was 1.24 in [1]; -0.314 in [3]; 1.61 in test [4]; 0.24 in test [5]; 0.008 in test [6]; -0.0866 in [7]. Moreover, the composite z-score is 0.433 in [8]; 0.997 in [9]; 0.974 in test [10]; 0.855 with Albumin (Bos taurus); 0.0999 in test [12]; -0.106 in test [13]. For the same molecule, the composite z-score in test [14] is 0.502; in test [15], 0.0137; in test [16], 0.287; in the test on Sam68 (KHDRBS1) it was 1.29; in [17], -0.26; in [18], 1.1. Further, the z-score in test [2] is -3.4. Further, the composite Z-score in [11] was 0.454 (inactive).
In the case of `Cc1ccc(F)cc1S(=O)(=O)N[C@@H]1CCN(C(=O)c2ccc(OC(C)C)cc2)C1`, the composite z-score in [1] was 0.801; in test [3], 1.08; in [4] it was 0.237; in test [5], -0.603; in [6], -0.032; in test [7], 0.0121. In addition, the composite z-score was -0.425 in [8]; 0.521 in test [9]; 0.247 in test [10]; 0.0765 with Albumin (Bos taurus); 0.116 in test [12]; -0.184 in test [13]. Further, the composite z-score was -0.0494 in test [14]; 0.644 in [15]; 0.194 in test [16]; 1.13 in the test with Sam68 (KHDRBS1); 0.686 in [17]; 0.0897 in test [18]. For the same molecule, the z-score in test [2] was -0.0287. Moreover, the composite Z-score in [11] was -0.107 (inactive).
With `COc1cc(C(O)C2C=CC3C(=O)NC(=O)C3N2Nc2ccc(Cl)cc2Cl)cc(OC)c1OC` (stereo not given), the composite z-score was 1.44 in test [1]; -0.118 in test [3]; 2.03 in [4]; 0.866 in test [5]; 0.0809 in test [6]; -0.0243 in test [7]. Also, the composite z-score in test [8] amounted to 1.22; in [9] it was 1.22; in [10] it was 0.877; in the test with Albumin (Bos taurus) it was 0.254; in test [12] it was 0.454; in test [13], 0.0956. The composite z-score in test [14] was 0.752; in test [15] it was 2.99; in test [16] it was 0.115; in the test with Sam68 (KHDRBS1), 0.79; in [17] it was -0.0696; in [18], 1.05. The molecule also returned a z-score in test [2] of 0.221. In addition, in [11], the composite Z-score was -0.762 (inactive).
